Most compounds without a hit are left out; they make up all but 1.3% or so of the library.
COUP-TFII inh = NR2F2 (human) inhibition, primary screen; 370,000 tested, 0.7% active; P24468; HEK293T NGFI-A luciferase reporter, luminescence; inhibition, % at 8.6 µM;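 active means inhibition above a per-plate cutoff, mean inhibition of test wells between control levels plus 3 SD, cut at about 38% in these data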;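 further: cells cotransfected with COUP-TFII expression vector driving the NGFI-A reporter; 0% = median of COUP-TF2 test wells and 100% = reporter-only cells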
Gli-Sufu antag = blocks Gli-Sufu signaling in a luciferase reporter. Sufu-KO-LIGHT fibroblasts, Gli luciferase reporter luminescence. inhibition, % at 5 µM. 340,000 tested, 0.74% active;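 active means inhibition above about 55%, limit read from the data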;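 further: 0% = DMSO-treated cells and 100% = wells with medium but no cells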
SRC3 inh = inhibitors of human steroid receptor coactivator 3 (SRC3); Q9Y6Q9; inhibition, % at 3.6 µM; HEK293 GAL4-SRC3 luciferase reporter, luminescence; 360,000 tested, 0.17% active;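 active means inhibition above a per-campaign cutoff, the mean of all compounds plus 3 SD, cut at about 60% in these data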;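 further: 0% = DMSO-treated cells and 100% = gossypol-treated cells at 36 µM; higher means less SRC3-driven luciferase light from the GAL4 reporter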
NR5A2 inv ag = inverse agonists of human LRH-1 (NR5A2). inhibition, % at 3.6 µM. O00482. 360,000 tested, 0.13% active. AID 602396. HEK293T StAR-luciferase reporter, LRH-1 transfected, 24 h;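 active means inhibition above the mean inhibition of all tested compounds plus 3 SD, cut at about 73% in these data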;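 further: 0% = DMSO wells and 100% = reporter-only cells lacking LRH-1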
Target sequence (O00482 whole entry, looked up): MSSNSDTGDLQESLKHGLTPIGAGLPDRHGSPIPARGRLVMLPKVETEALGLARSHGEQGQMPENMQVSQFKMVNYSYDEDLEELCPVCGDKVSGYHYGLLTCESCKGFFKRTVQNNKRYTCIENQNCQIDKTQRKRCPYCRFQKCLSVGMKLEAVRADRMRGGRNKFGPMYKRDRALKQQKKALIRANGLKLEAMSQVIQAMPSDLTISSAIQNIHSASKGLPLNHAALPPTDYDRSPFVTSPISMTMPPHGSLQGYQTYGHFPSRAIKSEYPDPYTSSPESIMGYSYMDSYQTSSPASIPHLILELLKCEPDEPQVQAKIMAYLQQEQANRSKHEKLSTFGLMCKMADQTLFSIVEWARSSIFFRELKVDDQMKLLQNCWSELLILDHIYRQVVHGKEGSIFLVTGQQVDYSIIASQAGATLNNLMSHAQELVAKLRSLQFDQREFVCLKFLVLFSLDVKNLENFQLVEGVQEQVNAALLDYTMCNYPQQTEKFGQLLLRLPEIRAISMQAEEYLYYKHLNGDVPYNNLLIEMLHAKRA
SRC1 inh = inhibits human SRC1 coactivator; inhibition, % at 3.6 µM; HEK293 GAL4-SRC1 luciferase reporter, luminescence; Q15788; 360,000 tested, 0.12% active;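 active means inhibition above the campaign mean plus 3 SD, with each screening campaign given its own cutoff, cut at about 60% in these data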;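 further: 0% = DMSO treated cells and 100% = gossypol at 36 µM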
SRC2 inh = inhibits human steroid receptor coactivator 2; Q15596; HEK293 GAL4-SRC2 luciferase reporter, luminescence; inhibition, % at 9 µM; 370,000 tested, 0.17% active;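 active means inhibition above the mean inhibition of all tested compounds plus 3 SD, set per campaign, cut at about 52% in these data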;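 further: 0% = DMSO treated cells and 100% = cells given Gossypol at 36 µM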
Gli-Sufu confirm = confirmation of Gli-SUFU pathway antagonists. shares compounds with Gli-Sufu antag. Sufu-KO-LIGHT cells, Gli luciferase reporter, luminescence. inhibition, % at 5 µM. 2,500 tested, 40% active;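 active means mean inhibition at 5 µM reaching about 45%, limit read from the data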;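 further: plate controls were DMSO-treated cells for no effect and wells lacking cells for full effect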
Gli cytotox = cytotoxicity counter-screen for Gli-SUFU antagonists | shares compounds with Gli-Sufu antag | Sufu-KO-LIGHT cells cytotoxicity, ATP luminescence | cytotoxicity, % at 5 µM | 2,500 tested, 32% active;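 active means mean cytotoxicity at 5 µM above about 25%, limit read from the data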;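 further: cells exposed to compound overnight for roughly 16 to 18 hours; plate controls were DMSO wells with cells for no effect and medium without cells for full effect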
Wnt3a cs = counter-screen for Gli-SUFU antagonists: Wnt3a reporter inhibition. 2,500 tested, 20% active. inhibition, % at 6.25 µM. AID 651995. Wnt-LIGHT cells, Wnt3a-driven luciferase reporter, luminescence. shares compounds with Gli-Sufu antag;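 active means mean inhibition above about 25%, limit read from the data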
* = called active by the depositor; · = no result shown.

SMILES	COUP-TFII inh	Gli-Sufu antag	SRC3 inh	NR5A2 inv ag	SRC1 inh	SRC2 inh	Gli-Sufu confirm	Gli cytotox	Wnt3a cs
O=C1NC(c2cccc3ccccc23)Nc2ccc(Cl)cc21 (stereo unspecified)	-48	61*	6	30	-19	13	59*	64*	-73
Cc1[nH]c(C)c(S(=O)(=O)Nc2ccccc2Cl)c1C(=O)N1CCCC1	-6	58*	6	9	8	-10	20	-1	5
N#CC1=C(N)N2C(=C(C#N)C1c1ccc(Br)cc1)Nc1ccccc12 (stereo unspecified)	6	58*	·	·	·	-12	83*	37*	67*
O=C(Nc1c(-c2ccccc2)nc2ncccn12)C1CC1	-9	·	·	·	·	-10	·	·	·
CCNC(=S)N1CCC(Cc2ccccc2)CC1	-17	27	3	-11	4	11	·	·	·
N/C(=N\OC(=O)c1cccc(F)c1)c1ccccn1	-16	-68	-68	-114	-120	-6	·	·	·
CCOC(=O)N1CCN(Cc2ccc(O)c3ncccc23)CC1	4	26	·	·	·	-36	·	·	·
O=C(O)c1cc(-c2ccco2)nc2ccccc12	-16	-5	4	17	1	-22	·	·	·
Cc1cc(C)nc(CCNC(=O)CC2C(=O)NCCN2Cc2ccccc2)n1 (stereo unspecified)	-17	52	-8	9	-26	8	21	-4	2
CC(C)C[C@H]1COc2cccc(F)c2S(=O)(=O)N1Cc1cn(Cc2ccc(C(F)(F)F)cc2)nn1	-28	·	·	·	·	3	·	·	·
CCc1nc2ccc(C(=O)Nc3cc(-c4ccccc4)ccc3OC)cn2c1N(C)Cc1ccc(OC)cc1	8	·	-28	-11	-1	-8	·	·	·
CCC(C)NC(=O)CNc1nnnn1-c1ccccc1 (stereo unspecified)	-15	·	·	·	·	14	·	·	·
CC(C)(C)C(=O)NC(=S)Nc1ccccc1C(=O)NC1CCCCC1	-3	76*	-29	-7	8	0	21	46*	-21
CC(C)[C@@H](CO)N1Cc2nnn(Cc3ccccc3)c2-c2ccccc2S1(=O)=O	0	·	·	·	·	3	·	·	·
COc1ccc(OCC(O)Cn2c(=N)n(Cc3ccccc3)c3ccccc32)cc1 (stereo unspecified)	1	52	11	15	-1	-5	33	31*	-14
O=S(=O)(c1cc(F)ccc1F)N1CCN(c2ccccn2)CC1	9	6	3	-6	-2	9	·	·	·
CN(CCOC(=O)c1cc2ccccc2o1)C1CN(Cc2cn(Cc3ccccc3C(F)(F)F)nn2)S(=O)(=O)C1 (stereo unspecified)	1	·	·	·	·	3	·	·	·
COC(=O)c1ccc(OCC(O)CN2CCc3cc(OC)c(OC)cc3C2c2ccccc2)cc1 (stereo unspecified)	3	58*	9	9	-8	1	27	19	-59
O=C(Nc1ccc(Oc2ccccc2)nc1)C1CCN(Cc2ccccc2)CC1	18	65*	6	6	8	14	17	3	-13
CCC(C(=O)Nc1ccc2c(c1)OCCO2)n1c(=O)[nH]c2ccccc2c1=O (stereo unspecified)	-3	53	14	-5	14	21	23	-8	48*
CC(C)(C)c1nnc(N/N=C/c2ccccc2)n(N)c1=O	19	-13	-5	1	-13	-15	·	·	·
CC(=O)OC1CC2C(C)(C)C(=O)C=CC2(C)C2CCC3(C)C(c4ccoc4)OC(=O)C4OC43C12C (stereo unspecified)	9	·	49	23	34	39	·	·	·
